From PubChem
In the library only some 1.6% were active in any assay of this set; here they are far more common.
KCNQ2 enhance = potentiators of rat KCNQ2 potassium channel; CHO-K1 KCNQ2, FluxOR thallium flux fluorescence; stronger effect = higher value; hit rate 0.54% among 310,000; O88943; AID 2239; B-score at 10 µM;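 active means fluorescence ratio B-score at least 3 SD of library B-scores, with initial fluorescence B-score within 3 of them, cut at about 5.3 in these data; same plate scores as AID 2156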;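 further: B-score of peak minus minimum over baseline fluorescence ratio after K+ and Tl+ stimulus; positive B-score means potentiation of KCNQ2 with more thallium influx and brighter signal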
KCNQ2 block = KCNQ2 (rat) channel inhibition; O88943; CHO-K1 KCNQ2, FluxOR thallium flux, 20 min; stronger effect = lower value; B-score at 10 µM; hit rate 1.1% among 310,000;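 active means fluorescence ratio B-score at most minus 3 library SDs, with starting brightness B-score within 2 library SDs, cut at about -5.5 in these data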
* = called active by the depositor; i = inactive; nt = no result given.

SMILES	KCNQ2 enhance	KCNQ2 block
CCC(CC)NC(=O)c1oc2ccccc2c1COc1ccccc1	nt	i
Cn1c(/N=C/c2c(O)ccc3ccccc23)nc2ccccc21	9.9*	i
CCN=C1SC(CC(=O)NCc2ccccc2)C(=O)N1CC (centres undefined)	nt	i
Oc1ccc(Br)cc1-c1ccn[nH]1	12*	i
O=C1/C(=C/c2cccs2)SC(=S)N1c1cccc(O)c1	0.6	i
CCOC(=O)Cn1nc(-c2ccccc2)nc1-c1ccccc1	nt	i
O=[N+]([O-])c1cc(C(F)(F)F)ccc1Sc1ccc2ccccc2n1	nt	i
O=C1c2ccc([N+](=O)[O-])cc2C(=O)N1c1ccc([N+](=O)[O-])cn1	nt	i
CN1c2ccccc2C(C)(C)C12C=Nc1c(cc(N3CCOCC3)c3ccccc13)O2 (centres undefined)	nt	i
C/C(=N\NC(N)=S)c1ccccc1	nt	i
CCN(CC)S(=O)(=O)c1ccc(N2CCOCC2)c(NC(=O)c2cc(C)cc(C)c2)c1	-6.2	-6.2*
CC(C)Oc1cccc(-c2cc(C(=O)N3CCN(c4ncccn4)CC3)c3ccccc3n2)c1	-7.2	-7.2*
CC(C)CC(C(=O)N1CCc2ccccc2C1)N1C(=O)c2ccccc2C1=O (centres undefined)	-6.5	-6.5*
COc1ccc(S(=O)(=O)N2CCN(Cc3ccc(Cl)cc3)CC2)cc1	nt	i
CN(C(=O)c1ccc2c(c1)OCO2)C1CCS(=O)(=O)C1 (centres undefined)	0.9	i
Cc1cc(Cl)c(S(=O)(=O)NC2CCCC2)cc1OCC(=O)NC1CCCCC1	0.41	i
Cc1ccc(C(=O)Nc2ccc(S(=O)(=O)Nc3ncccn3)cc2)cc1[N+](=O)[O-]	nt	i
Cc1cccc(N2CCN(C(=O)CSCc3c(C)noc3C)CC2)c1C	-6	-6*
CC1=Nc2ccccc2N=C(NC(=O)CN2CCN(c3ccccc3)CC2)C1c1ccccc1 (centres undefined)	-6.5	-6.5*
CSCCC(NC(=O)c1ccc(Cl)cc1)C(=O)O (centres undefined)	0.16	i
Cc1cc(=O)[nH]c(SCC(=O)N2CCCCC2)n1	nt	i
Cn1nccc1C(=O)Oc1ccc(/C=N/NC(=O)c2ccccc2O)cc1	nt	i
CC1Cc2ccccc2N1C(=O)CCn1c(=O)sc2ccccc21 (centres undefined)	-6	-6*
CC(C)(C)c1ccc(OCCNCc2ccccc2)cc1	nt	i
O=C(COc1ccccc1Cl)Nc1ccccc1C(=O)N1CCCCC1	-6	-6*
SMILES	KCNQ2 enhance	KCNQ2 block
Cn1c(NC(=O)/C=C\c2ccccc2)cc(=O)n(C)c1=O	0.05	i
O=C(c1ccccc1)c1c(-c2ccccc2)[nH]n(-c2ccccc2)c(=O)c1=O	0.6	i
COc1ccc(S(=O)(=O)N2c3cc(C)ccc3OCC2C(C)(C)C)cc1 (centres undefined)	-5.5	-5.5*
COc1ccc(NC(=O)NCCN2CCN(c3cc(OC)ccc3OC)CC2)cc1	0.02	i
O=C(/C=C/c1ccco1)NC(=S)Nc1cc(C(F)(F)F)ccc1N1CCOCC1	-7.3	-7.3*
CC1(C)CCc2cc(-c3ccnc(=S)[nH]3)ccc2O1	nt	i
COc1ccc(Oc2ccc(C(F)(F)F)cc2NC(=O)c2ccc(C)cc2)cc1	-5.6	-5.6*
CCOc1ccc(OCC)c(NC(=O)CN2CCC(NC(=O)c3cccc(F)c3)CC2)c1	0.61	i
Cc1ccn(S(=O)(=O)c2ccc(N3CCCC3=O)cc2)n1	nt	i
CCC(=O)OCc1c(C(F)(F)F)nn(C)c1Sc1ccc(Cl)cc1	nt	i
CCn1ncc([N+](=O)[O-])c1C(=O)Nc1nc2cccc(C)c2s1	0.05	i
CCOc1ccccc1/C=C(\C#N)C1=CCCC1	1.2	i
O=C(COc1ccccc1)NCC(c1ccco1)N1CCN(c2ccc(F)cc2)CC1 (centres undefined)	nt	i
CCN(C(=O)COC(=O)/C=C/c1cccc([N+](=O)[O-])c1)c1ccccc1	0.1	i
COc1cc(OC)c(S(=O)(=O)NC(C)C)cc1C(=O)O	0.82	i
CC12CCC(C(=O)Nc3cccc(Cl)c3)(C(Br)C1=O)C2(C)C (centres undefined)	7*	i
Cc1c(C)n(C(=O)CN2CCC(C(N)=O)CC2)c2ccccc12	nt	i
COC(=O)c1c(NC(=O)c2ccco2)sc2c1CCC2	nt	i
CC(Oc1cccc(Cl)c1)C(=O)Nc1cc(S(=O)(=O)N2CCCCC2)ccc1N1CCOCC1 (centres undefined)	-7.6	-7.6*
COc1cccc(CNS(=O)(=O)c2ccc3c(c2)C(C)(C)C(=O)N3C)c1	1.4	i
COC(=O)c1cn(C(=O)c2cc(OC)cc(OC)c2)c2ccccc12	-6.3	-6.3*
CC1(C)CC(c2nc(-c3ccc(Br)cc3)cs2)CCS1 (centres undefined)	nt	i
COC(=O)Cn1nc(-c2ccc(C)cc2)c2ccccc2c1=O	nt	i
CC1(N(O)/C=C2\C=CC=CC2=O)CCCCC1=O (centres undefined)	nt	i
Cc1ccccc1Nc1ccc([N+](=O)[O-])cn1	0.83	i
SMILES	KCNQ2 enhance	KCNQ2 block
Cc1ccc(-c2nc3sc(C#N)c(N)n3c(=O)c2C#N)cc1	nt	i
COc1ccc(C(=O)Nc2cccc(C)c2)cc1S(=O)(=O)N1CCOCC1	0.04	i
O=C(COc1ccccc1Cl)NCC(c1cccs1)N1CCOCC1 (centres undefined)	nt	i
Cc1ccc(C)c(NC(=O)C2CC(O)CN2C(=O)Oc2ccccc2)c1 (centres undefined)	0.83	i
Cc1ccc(Cc2ccc(C(=O)NNC(N)=S)o2)cc1	0.8	i
Cn1cc(/C=C(\NC(=O)c2ccccc2)C(=O)N2CCOCC2)c2ccccc21	nt	i
COc1ccc(C(=O)CCS(=O)(=O)c2ccc(C)cc2)cc1	-6.4	-6.4*
Cc1ccc(C(c2nnnn2C2CCCC2)N2CCN(c3nc4ccccc4s3)CC2)cc1 (centres undefined)	-6.4	-6.4*
O=C(COc1ccccc1)NCC(c1ccco1)N1CCN(c2ccccc2F)CC1 (centres undefined)	-7	-7*
O=C(Cn1cc(S(=O)(=O)Cc2ccc([N+](=O)[O-])cc2)c2ccccc21)N1CCOCC1	0.31	i
COCCN(C(=S)Nc1cc(C)cc(C)c1)C(C)c1cccs1 (centres undefined)	8*	i
CCCc1cc(-c2n[nH]c(=S)n2CC(C)C)cs1	6.4*	i
COc1ccc(OC)c(CCNC(=O)CCc2nnc3ccc(N4CCOCC4)nn23)c1	0.31	i
O=C(NCC1COc2ccccc2O1)c1ccc(Br)s1 (centres undefined)	-6.2	-6.2*
CCC1(C)Cc2ccccc2-c2c1c(=O)n(Cc1ccccc1)c1nnnn21 (centres undefined)	-6.2	-6.2*
CCN(CC)C(=O)c1sc2nc(-c3cccs3)cc(-c3ccc(Cl)cc3)c2c1N	-6.9	-6.9*
CCc1nc(C)cn1S(=O)(=O)c1ccc(Cl)c(Cl)c1Cl	nt	i
CCOc1cc(NC(=O)c2cccs2)c(OCC)cc1NC(=O)CCC(=O)NCCN1CCOCC1	nt	i
OC1(CNCc2cn[nH]c2-c2cc3ccccc3o2)CCCCC1	0.28	i
COc1ccc(NC(=O)/C(=C\c2cc(OC)c(OC)cc2[N+](=O)[O-])NC(=O)c2ccccc2)cc1	-7.2	-7.2*
CCc1nc2cc3sc(CC)nc3cc2s1	0.47	i
CSc1cccc(NC(=S)N(Cc2ccc(C)cc2)Cc2ccccn2)c1	nt	i
Cc1cc(C)cc(N(CC(=O)Nc2ccccc2-c2ccccc2)S(=O)(=O)c2ccccc2)c1	nt	i
